Measured values taken from the supplement of paper PMC9694430.
Counter-ions that a name gives are not always drawn.

Columns and labels:
Assay in all cases: thermal shift delta Tm vs DMSO control; higher = stronger stabilization (binding)
Settings in all cases: 12.5 µM; protein concentration 2 µM
LOC_OS02G45750-cb003 = tested on: LOC_OS02G45750-cb003
Summary of the method: (§1)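 Heating from 25°C to 95°C at 0.05°C/s, fluorescence was recorded for 19.5 μl wells of 2 μM E. coli-expressed, purified rice kinase domain in 100 mM potassium phosphate pH 7.5, 150 mM NaCl, 10% glycerol and 5 × SYPRO Orange with compound in DMSO. Boltzmann fits gave melting temperatures for this differential scanning fluorimetry assay. The shift reported is the mean of three replicates against the DMSO-only protein.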

LOC_OS02G54510-cb004 = tested on: LOC_OS02G54510-cb004
Summary of the method: as §1

LOC_OS03G04050-cb001 = tested on: LOC_OS03G04050-cb001
Summary of the method: as §1

LOC_OS03G12390-cb001 = tested on: LOC_OS03G12390-cb001
Summary of the method: as §1

LOC_OS03G27990-cb004 = tested on: LOC_OS03G27990-cb004
Summary of the method: as §1

LOC_OS03G50450-cb001 = tested on: LOC_OS03G50450-cb001
Summary of the method: as §1

LOC_OS03G50810-cb003 = tested on: LOC_OS03G50810-cb003
Summary of the method: as §1

LOC_OS04G35114-cb001 = tested on: LOC_OS04G35114-cb001
Summary of the method: as §1

LOC_OS04G38480-cb003 = tested on: T1, LOC_OS04G38480-cb003
T1 sequence (whole entry): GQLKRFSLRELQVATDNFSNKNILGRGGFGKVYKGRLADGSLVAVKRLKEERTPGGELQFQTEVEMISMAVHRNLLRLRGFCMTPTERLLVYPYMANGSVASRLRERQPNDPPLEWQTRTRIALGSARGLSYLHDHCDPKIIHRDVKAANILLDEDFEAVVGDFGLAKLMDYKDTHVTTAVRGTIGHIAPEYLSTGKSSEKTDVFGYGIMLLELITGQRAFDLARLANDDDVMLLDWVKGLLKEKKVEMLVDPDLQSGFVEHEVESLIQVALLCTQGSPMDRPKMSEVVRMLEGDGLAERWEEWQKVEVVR
Summary of the method: as §1

LOC_OS04G41100-cb001 = tested on: T2, LOC_OS04G41100-cb001
T2 sequence (whole entry): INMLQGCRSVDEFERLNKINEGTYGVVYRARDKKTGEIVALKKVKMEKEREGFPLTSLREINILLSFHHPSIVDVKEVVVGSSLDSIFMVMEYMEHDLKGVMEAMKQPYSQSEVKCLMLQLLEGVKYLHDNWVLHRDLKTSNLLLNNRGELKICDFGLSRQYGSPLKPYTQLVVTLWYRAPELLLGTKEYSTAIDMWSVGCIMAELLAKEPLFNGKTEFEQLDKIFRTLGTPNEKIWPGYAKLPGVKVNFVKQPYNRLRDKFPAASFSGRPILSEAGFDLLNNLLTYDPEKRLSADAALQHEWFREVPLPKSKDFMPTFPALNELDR
Summary of the method: as §1

LOC_OS04G57630-cb004 = tested on: LOC_OS04G57630-cb004
Summary of the method: as §1

LOC_OS05G07850-cb002 = tested on: LOC_OS05G07850-cb002
Summary of the method: as §1

LOC_OS05G16824-cb004 = tested on: LOC_OS05G16824-cb004
Summary of the method: as §1

LOC_OS05G28520-cb001 = tested on: LOC_OS05G28520-cb001
Summary of the method: as §1

LOC_OS05G30820-cb001 = tested on: LOC_OS05G30820-cb001
Summary of the method: as §1

LOC_OS05G43570-cb004 = tested on: LOC_OS05G43570-cb004
Summary of the method: as §1

LOC_OS06G16330-cb003 = tested on: LOC_OS06G16330-cb003
Summary of the method: as §1

LOC_OS06G22820-cb001 = tested on: T3, LOC_OS06G22820-cb001
T3 sequence (whole entry): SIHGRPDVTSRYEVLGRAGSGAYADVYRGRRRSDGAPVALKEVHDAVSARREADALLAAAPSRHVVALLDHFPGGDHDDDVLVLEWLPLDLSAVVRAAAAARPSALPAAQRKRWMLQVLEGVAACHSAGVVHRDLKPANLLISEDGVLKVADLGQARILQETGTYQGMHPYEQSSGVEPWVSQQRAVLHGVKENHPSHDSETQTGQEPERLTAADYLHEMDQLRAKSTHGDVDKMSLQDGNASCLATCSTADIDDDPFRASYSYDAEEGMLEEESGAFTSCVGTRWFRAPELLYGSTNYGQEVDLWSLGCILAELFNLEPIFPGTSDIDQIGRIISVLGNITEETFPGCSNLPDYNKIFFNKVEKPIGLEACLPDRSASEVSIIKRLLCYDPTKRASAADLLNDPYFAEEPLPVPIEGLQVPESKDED
Summary of the method: as §1

LOC_OS07G06570-cb004 = tested on: LOC_OS07G06570-cb004
Summary of the method: as §1

LOC_OS07G07230-cb001 = tested on: LOC_OS07G07230-cb001
Summary of the method: as §1
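Note: purified Escherichia coli-expressed rice kinase domain construct.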

Chain of LOC_OS06G16330-cb003 (as listed by the source): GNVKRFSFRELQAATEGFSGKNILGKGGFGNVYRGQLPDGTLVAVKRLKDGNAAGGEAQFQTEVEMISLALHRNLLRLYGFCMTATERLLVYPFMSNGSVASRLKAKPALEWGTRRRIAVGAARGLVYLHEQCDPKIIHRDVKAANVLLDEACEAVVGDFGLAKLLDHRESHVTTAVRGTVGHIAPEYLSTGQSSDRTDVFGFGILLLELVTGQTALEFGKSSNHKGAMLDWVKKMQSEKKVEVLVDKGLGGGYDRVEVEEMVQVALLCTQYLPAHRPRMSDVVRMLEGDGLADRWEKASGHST

Row | Structure (SMILES) | thermal shift delta Tm (LOC_OS02G45750-cb003) | thermal shift delta Tm (LOC_OS02G54510-cb004) | thermal shift delta Tm (LOC_OS03G04050-cb001) | thermal shift delta Tm (LOC_OS03G12390-cb001) | thermal shift delta Tm (LOC_OS03G27990-cb004) | thermal shift delta Tm (LOC_OS03G50450-cb001) | thermal shift delta Tm (LOC_OS03G50810-cb003) | thermal shift delta Tm (LOC_OS04G35114-cb001) | thermal shift delta Tm (LOC_OS04G38480-cb003) | thermal shift delta Tm (LOC_OS04G41100-cb001) | thermal shift delta Tm (LOC_OS04G57630-cb004) | thermal shift delta Tm (LOC_OS05G07850-cb002) | thermal shift delta Tm (LOC_OS05G16824-cb004) | thermal shift delta Tm (LOC_OS05G28520-cb001) | thermal shift delta Tm (LOC_OS05G30820-cb001) | thermal shift delta Tm (LOC_OS05G43570-cb004) | thermal shift delta Tm (LOC_OS06G16330-cb003) | thermal shift delta Tm (LOC_OS06G22820-cb001) | thermal shift delta Tm (LOC_OS07G06570-cb004) | thermal shift delta Tm (LOC_OS07G07230-cb001)
1 | CCN(CC)CCCCNc1ncc2cc(-c3cc(OC)cc(OC)c3)c(NC(=O)NC(C)(C)C)nc2n1 | 1.08 °C | 0.28 °C | 0.67 °C | 0.06 °C | 0.5 °C | 0.93 °C | 0.47 °C | 0.79 °C | 0.83 °C | 0.46 °C | -0.1 °C | -0.15 °C | -2.16 °C | 0.72 °C | 0.45 °C | 0.68 °C | -0.04 °C | 0.57 °C | 1.02 °C | 0.36 °C
2 | C[C@@H]1CN(CC(=O)Nc2ccc3c(c2)Cc2cccc(-c4cc(=O)cc(N5CCOCC5)o4)c2S3)C[C@H](C)O1 | 0.27 °C | -0.11 °C | 0.02 °C | 0.37 °C | -0.04 °C | 0.03 °C | 0.14 °C | 0.37 °C | -0.13 °C | 0.23 °C | -0.04 °C | 0.16 °C | -0.46 °C | -0.13 °C | 0.31 °C | 0.21 °C | -0.2 °C | 0.77 °C | 1.02 °C | -0.36 °C
3 | CCc1ccc(/C=C2/SC(=S)NC2=O)cc1 | -0.48 °C | 0.83 °C | 1.24 °C | 1.18 °C | 0.83 °C | 0.26 °C | 0.48 °C | 1.2 °C | 1.19 °C | 0.36 °C | 0.22 °C | 2.65 °C | -3.64 °C | 1.2 °C | 0.82 °C | 1 °C | 0.48 °C | 1.04 °C | 1.65 °C | 0.27 °C
4 | S=C(NCc1ccc2c(c1)OCO2)N1CCN(c2ncnc3c2oc2ccccc23)CC1 [Amuvatinib (MP-470)] | 0.86 °C | -2.11 °C | 0.55 °C | 0.66 °C | 0.56 °C | 0.69 °C | 0.68 °C | -0.04 °C | 0.39 °C | 0.47 °C | 0.4 °C | 1.46 °C | -4.2 °C | 0.42 °C | 0.8 °C | 0.49 °C | 1.01 °C | 0.7 °C | 0.32 °C | 0.06 °C
5 | COc1ccccc1-c1cc(Nc2cccc(CS(N)(=O)=O)c2)ncn1 | 3.96 °C | 0.61 °C | 0.43 °C | 0.77 °C | 0.57 °C | 0.51 °C | 0.56 °C | 1.63 °C | 2.33 °C | 0.8 °C | 0.35 °C | 5.65 °C | 3.26 °C | 0.95 °C | 0.39 °C | 0.37 °C | 4.76 °C | 0.66 °C | 0.36 °C | -0.22 °C
6 | CO[C@H]1C[C@@H]2CC[C@@H](C)[C@@](O)(O2)C(=O)C(=O)N2CCCC[C@H]2C(=O)O[C@H]([C@H](C)C[C@@H]2CC[C@H](n3cnnn3)[C@H](OC)C2)CC(=O)[C@H](C)/C=C(\C)[C@@H](O)[C@@H](OC)C(=O)[C@H](C)C[C@H](C)/C=C/C=C/C=C/1C [Zotarolimus(ABT-578)] | 1.04 °C | 0.46 °C | 0.79 °C | 0.05 °C | 0.77 °C | 0.89 °C | 0.33 °C | 0.66 °C | 2.27 °C | 0.4 °C | 0.76 °C | 0.65 °C | -0.34 °C | 0.87 °C | 0.57 °C | 1.17 °C | -0.09 °C | 0.92 °C | 1.43 °C | -0.08 °C
7 | NC(=O)c1cnc2[nH]ccc2c1N[C@@H]1[C@@H]2CC3C[C@H]1C[C@@](O)(C3)C2 | 8.38 °C | 2.49 °C | -0.03 °C | 7.42 °C | 4.38 °C | 3.97 °C | 4.9 °C | 3.87 °C | 2.99 °C | 1.15 °C | 1.22 °C | 12.5 °C | 8.26 °C | 0.32 °C | 2.71 °C | 0.73 °C | 5.88 °C | 0.43 °C | 1.29 °C | 0.84 °C
8 | CN1CCN(c2ccc(C(=O)Nc3n[nH]c4ccc(Cc5cc(F)cc(F)c5)cc34)c(NC3CCOCC3)c2)CC1 [Entrectinib (RXDX-101)] | 8.16 °C | 1.58 °C | 0.06 °C | 2.99 °C | 0.44 °C | 0.86 °C | 7.06 °C | 7.44 °C | 2.7 °C | 0.77 °C | 2.05 °C | 10.2 °C | 5.23 °C | 3.71 °C | 0.38 °C | 0.47 °C | 8.44 °C | 0.27 °C | 0.88 °C | 0.63 °C
9 | CN1CCN(Cc2ccc(-c3cnc4[nH]cc(-c5ccc6[nH]ccc6c5)c4c3)cc2)CC1 | 17.2 °C | 1.09 °C | 0.85 °C | 4.74 °C | 10.8 °C | 3.95 °C | 7.6 °C | 14.9 °C | 6.36 °C | 3.3 °C | 11.1 °C | 15.3 °C | 11.2 °C | 2.09 °C | 1.88 °C | 1.74 °C | 13.7 °C | 0.7 °C | 1.92 °C | 0.61 °C
10 | COc1ccc(S(=O)(=O)N(CCO)c2ccccc2CN(C)C/C=C/c2ccc(Cl)cc2)cc1 [KN-93 Phosphate] | 0.73 °C | -0.27 °C | 0.31 °C | -0.19 °C | 0.2 °C | 0.48 °C | 0.29 °C | 0.92 °C | 1.75 °C | 0.58 °C | 0.49 °C | 0.97 °C | 1.97 °C | 0.31 °C | 0.17 °C | 0.27 °C | -0.14 °C | 0.35 °C | 1.18 °C | 0.21 °C
11 | Oc1c(F)cc(-c2cnccc2-c2ccc(N3CCOCC3)cc2)cc1F | 0.77 °C | 0.07 °C | 0.28 °C | -0.05 °C | 0.11 °C | 0.25 °C | 0.2 °C | 1.09 °C | 0.6 °C | 0.44 °C | 0.16 °C | 3.05 °C | -0.48 °C | 0.43 °C | 0.5 °C | 0.44 °C | 0.26 °C | 0.6 °C | 0.96 °C | 0.44 °C
12 | CNC(=O)c1cc(Oc2ccc(NC(=O)Nc3ccc(Cl)c(C(F)(F)F)c3)cc2)ccn1 [Sorafenib Tosylate] | 2.62 °C | 1.95 °C | 0.83 °C | 1.41 °C | 0.39 °C | 0.77 °C | 1.06 °C | 0.98 °C | 2.2 °C | 1.53 °C | 1.2 °C | 9.63 °C | 1.35 °C | 1.33 °C | 0.5 °C | 1.5 °C | 1.91 °C | 2.15 °C | 1.66 °C | 0.6 °C
